# PMC11006913
# Residue numbers refer to the chain shown, from its start.
# Columns and labels:
# Assay in all cases: PBM; 200 nM protein, PBS
# Conditions in all cases: dsDNA, one strand shown
# VENTX [1] = biological target: T1, VENTX (Homo sapiens, UniProt O95231 78-163, R121Q)
# T1 sequence: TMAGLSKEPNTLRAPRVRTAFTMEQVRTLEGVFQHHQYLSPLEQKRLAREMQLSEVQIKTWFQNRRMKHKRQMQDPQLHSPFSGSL
# VENTX [2] = biological target: T2, VENTX (Homo sapiens, UniProt O95231 78-163)
# T2 sequence: T1 sequence with Q44R
# VENTX [3] = biological target: T3, VENTX (Homo sapiens, UniProt O95231 78-163, Y115F)
# T3 sequence: T1 sequence with Y38F, Q44R
# HOXA2 [4] = biological target: HOXA2 (Homo sapiens, UniProt O43364 129-215, R185T)
# HOXA2 [5] = biological target: HOXA2 (Homo sapiens, UniProt O43364 129-215, R185K)
# HOXA2 [6] = biological target: HOXA2 (Homo sapiens, UniProt O43364 129-215, Y150S)
# HOXA2 [7] = biological target: HOXA2 (Homo sapiens, UniProt O43364 129-215)
# HOXB6 [8] = biological target: HOXB6 (Homo sapiens, UniProt P17509 132-218, K202E)
# HOXB6 [9] = biological target: HOXB6 (Homo sapiens, UniProt P17509 132-218)
# HOXD13 [10] = biological target: HOXD13 (Homo sapiens, UniProt P35453 263-343, T313R)
# NKX2-6 [11] = biological target: T4, NKX2-6 (Homo sapiens, UniProt A6NCS4 118-204)
# T4 sequence: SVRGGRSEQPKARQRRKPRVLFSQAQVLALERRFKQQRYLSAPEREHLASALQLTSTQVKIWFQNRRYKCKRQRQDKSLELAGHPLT
# HOXD13 [12] = biological target: HOXD13 (Homo sapiens, UniProt P35453 263-343)
# HOXD13 [13] = biological target: HOXD13 (Homo sapiens, UniProt P35453 263-343, T313A)
# NKX2-6 [14] = biological target: T5, NKX2-6 (Homo sapiens, UniProt A6NCS4 118-204, F151L)
# T5 sequence: T4 sequence with F34L
# ALX1 [15] = biological target: ALX1 (Homo sapiens, UniProt Q15699 118-204, L144V)
# ALX1 [16] = biological target: ALX1 (Homo sapiens, UniProt Q15699 118-204, L144R)
# ALX1 [17] = biological target: ALX1 (Homo sapiens, UniProt Q15699 118-204)
# ALX3 [18] = biological target: ALX3 (Homo sapiens, UniProt O95076 139-225, N203Q)
# ALX3 [19] = biological target: ALX3 (Homo sapiens, UniProt O95076 139-225)
# ALX3 [20] = biological target: ALX3 (Homo sapiens, UniProt O95076 139-225, L168Q)
# ALX3 [21] = biological target: ALX3 (Homo sapiens, UniProt O95076 139-225, L168V)
# ALX3 [22] = biological target: ALX3 (Homo sapiens, UniProt O95076 139-225, N203S)
# PAX4 [23] = biological target: T6, PAX4 (Homo sapiens, UniProt O43316 9-242, F177V)
# T6 sequence: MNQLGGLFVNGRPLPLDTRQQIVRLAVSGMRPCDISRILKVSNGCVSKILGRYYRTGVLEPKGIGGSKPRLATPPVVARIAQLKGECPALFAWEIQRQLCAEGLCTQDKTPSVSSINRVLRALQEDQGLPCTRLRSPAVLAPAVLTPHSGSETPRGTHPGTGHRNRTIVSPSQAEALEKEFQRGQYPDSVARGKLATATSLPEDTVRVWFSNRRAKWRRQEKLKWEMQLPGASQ
# PAX4 [24] = biological target: T7, PAX4 (Homo sapiens, UniProt O43316 9-242, R227W)
# T7 sequence: T6 sequence with V169F, R219W
# PROP1 [25] = biological target: PROP1 (Homo sapiens, UniProt O75360 56-141)
# PROP1 [26] = biological target: PROP1 (Homo sapiens, UniProt O75360 56-141, R99H)
# PROP1 [27] = biological target: PROP1 (Homo sapiens, UniProt O75360 56-141, F88S)
# PROP1 (Homo sapiens, UniProt O75360 56-141, F88S), sequence (O75360 56-141 F88S): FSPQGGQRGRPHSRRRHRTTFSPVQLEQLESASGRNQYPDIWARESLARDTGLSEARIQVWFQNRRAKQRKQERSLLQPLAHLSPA
# ALX1 (Homo sapiens, UniProt Q15699 118-204, L144V), sequence (Q15699 118-204 L144V): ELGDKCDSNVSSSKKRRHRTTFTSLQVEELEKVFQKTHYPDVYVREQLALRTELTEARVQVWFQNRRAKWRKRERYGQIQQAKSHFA
# ALX1 (Homo sapiens, UniProt Q15699 118-204), sequence (Q15699 118-204): as the sequence (Q15699 118-204 L144V) above, with V27L counted along it
# ALX3 (Homo sapiens, UniProt O95076 139-225, N203Q), sequence (O95076 139-225 N203Q): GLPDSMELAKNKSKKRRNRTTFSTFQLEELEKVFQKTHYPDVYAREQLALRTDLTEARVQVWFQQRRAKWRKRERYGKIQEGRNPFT
# HOXB6 (Homo sapiens, UniProt P17509 132-218, K202E), sequence (P17509 132-218 K202E): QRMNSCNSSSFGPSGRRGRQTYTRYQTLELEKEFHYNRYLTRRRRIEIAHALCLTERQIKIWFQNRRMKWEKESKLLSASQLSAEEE
# HOXB6 (Homo sapiens, UniProt P17509 132-218), sequence (P17509 132-218): as the sequence (P17509 132-218 K202E) above, with E71K counted along it
# ALX1 (Homo sapiens, UniProt Q15699 118-204, L144R), sequence (Q15699 118-204 L144R): as the sequence (Q15699 118-204 L144V) above, with V27R counted along it
# HOXA2 (Homo sapiens, UniProt O43364 129-215, R185T), sequence (O43364 129-215 R185T): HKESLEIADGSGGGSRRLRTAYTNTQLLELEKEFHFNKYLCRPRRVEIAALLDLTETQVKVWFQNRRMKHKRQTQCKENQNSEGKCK
# ALX3 (Homo sapiens, UniProt O95076 139-225, N203S), sequence (O95076 139-225 N203S): as the sequence (O95076 139-225 N203Q) above, with Q65S counted along it
# ALX3 (Homo sapiens, UniProt O95076 139-225, L168Q), sequence (O95076 139-225 L168Q): as the sequence (O95076 139-225 N203Q) above, with L30Q, Q65N counted along it
# HOXA2 (Homo sapiens, UniProt O43364 129-215), sequence (O43364 129-215): as the sequence (O43364 129-215 R185T) above, with T57R counted along it
# HOXD13 (Homo sapiens, UniProt P35453 263-343), sequence (P35453 263-343): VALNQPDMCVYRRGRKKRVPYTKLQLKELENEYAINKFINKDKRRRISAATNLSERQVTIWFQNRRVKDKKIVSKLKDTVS
# ALX3 (Homo sapiens, UniProt O95076 139-225, L168V), sequence (O95076 139-225 L168V): as the sequence (O95076 139-225 N203Q) above, with L30V, Q65N counted along it
# HOXD13 (Homo sapiens, UniProt P35453 263-343, T313A), sequence (P35453 263-343 T313A): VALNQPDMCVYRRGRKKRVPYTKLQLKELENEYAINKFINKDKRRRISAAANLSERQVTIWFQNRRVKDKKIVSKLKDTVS
# HOXA2 (Homo sapiens, UniProt O43364 129-215, Y150S), sequence (O43364 129-215 Y150S): as the sequence (O43364 129-215 R185T) above, with Y22S, T57R counted along it
# PROP1 (Homo sapiens, UniProt O75360 56-141, R99H), sequence (O75360 56-141 R99H): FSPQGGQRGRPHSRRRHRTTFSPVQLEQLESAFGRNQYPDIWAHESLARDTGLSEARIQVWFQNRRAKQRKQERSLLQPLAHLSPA
# HOXA2 (Homo sapiens, UniProt O43364 129-215, R185K), sequence (O43364 129-215 R185K): as the sequence (O43364 129-215 R185T) above, with T57K counted along it
# PROP1 (Homo sapiens, UniProt O75360 56-141), sequence (O75360 56-141): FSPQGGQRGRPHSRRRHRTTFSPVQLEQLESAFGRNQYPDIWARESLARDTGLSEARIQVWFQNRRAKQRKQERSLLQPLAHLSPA
# ALX3 (Homo sapiens, UniProt O95076 139-225), sequence (O95076 139-225): as the sequence (O95076 139-225 N203Q) above, with Q65N counted along it
# HOXD13 (Homo sapiens, UniProt P35453 263-343, T313R), sequence (P35453 263-343 T313R): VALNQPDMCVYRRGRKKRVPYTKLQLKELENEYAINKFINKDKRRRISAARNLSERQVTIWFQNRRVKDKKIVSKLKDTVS
sequence,measurement,setting,value
AGGTCAGG,binding signal,VENTX [1],"8.18 upbm affinity estimate (log intensity, higher = more binding, comparable within an allelic series)"
same,binding signal,VENTX [2],"8.14 upbm affinity estimate (log intensity, higher = more binding, comparable within an allelic series)"
same,binding signal,VENTX [3],"8.06 upbm affinity estimate (log intensity, higher = more binding, comparable within an allelic series)"
CGATTAAG,binding signal,VENTX [1],"11.4 upbm affinity estimate (log intensity, higher = more binding, comparable within an allelic series)"
same,binding signal,VENTX [2],"12.4 upbm affinity estimate (log intensity, higher = more binding, comparable within an allelic series)"
same,binding signal,VENTX [3],"11.3 upbm affinity estimate (log intensity, higher = more binding, comparable within an allelic series)"
ATTAGTGG,binding signal,VENTX [1],"11.7 upbm affinity estimate (log intensity, higher = more binding, comparable within an allelic series)"
same,binding signal,VENTX [2],"12.3 upbm affinity estimate (log intensity, higher = more binding, comparable within an allelic series)"
same,binding signal,VENTX [3],"11.4 upbm affinity estimate (log intensity, higher = more binding, comparable within an allelic series)"
AGCCCGAA,binding signal,VENTX [1],"8.34 upbm affinity estimate (log intensity, higher = more binding, comparable within an allelic series)"
same,binding signal,VENTX [2],"8.32 upbm affinity estimate (log intensity, higher = more binding, comparable within an allelic series)"
same,binding signal,VENTX [3],"8.13 upbm affinity estimate (log intensity, higher = more binding, comparable within an allelic series)"
CCGATTAA,binding signal,VENTX [1],"11.3 upbm affinity estimate (log intensity, higher = more binding, comparable within an allelic series)"
same,binding signal,VENTX [2],"12.5 upbm affinity estimate (log intensity, higher = more binding, comparable within an allelic series)"
same,binding signal,VENTX [3],"11.3 upbm affinity estimate (log intensity, higher = more binding, comparable within an allelic series)"
CATGGCGG,binding signal,VENTX [1],"7.95 upbm affinity estimate (log intensity, higher = more binding, comparable within an allelic series)"
same,binding signal,VENTX [2],"7.8 upbm affinity estimate (log intensity, higher = more binding, comparable within an allelic series)"
same,binding signal,VENTX [3],"7.87 upbm affinity estimate (log intensity, higher = more binding, comparable within an allelic series)"
AAATTCGT,binding signal,VENTX [1],"9.56 upbm affinity estimate (log intensity, higher = more binding, comparable within an allelic series)"
same,binding signal,VENTX [2],"9.96 upbm affinity estimate (log intensity, higher = more binding, comparable within an allelic series)"
same,binding signal,VENTX [3],"9.72 upbm affinity estimate (log intensity, higher = more binding, comparable within an allelic series)"
GCGCAGCA,binding signal,VENTX [1],"7.82 upbm affinity estimate (log intensity, higher = more binding, comparable within an allelic series)"
same,binding signal,VENTX [2],"7.9 upbm affinity estimate (log intensity, higher = more binding, comparable within an allelic series)"
same,binding signal,VENTX [3],"7.91 upbm affinity estimate (log intensity, higher = more binding, comparable within an allelic series)"
TCGATTAA,binding signal,VENTX [1],"11.4 upbm affinity estimate (log intensity, higher = more binding, comparable within an allelic series)"
same,binding signal,VENTX [2],"12.3 upbm affinity estimate (log intensity, higher = more binding, comparable within an allelic series)"
same,binding signal,VENTX [3],"11.2 upbm affinity estimate (log intensity, higher = more binding, comparable within an allelic series)"
CCCCGTAC,binding signal,VENTX [1],"8.03 upbm affinity estimate (log intensity, higher = more binding, comparable within an allelic series)"
same,binding signal,VENTX [2],"8.06 upbm affinity estimate (log intensity, higher = more binding, comparable within an allelic series)"
same,binding signal,VENTX [3],"8.02 upbm affinity estimate (log intensity, higher = more binding, comparable within an allelic series)"
GCCCCCCC,binding signal,VENTX [1],"8.24 upbm affinity estimate (log intensity, higher = more binding, comparable within an allelic series)"
same,binding signal,VENTX [2],"8.18 upbm affinity estimate (log intensity, higher = more binding, comparable within an allelic series)"
same,binding signal,VENTX [3],"8.34 upbm affinity estimate (log intensity, higher = more binding, comparable within an allelic series)"
same,binding signal,HOXA2 [4],"7.05 upbm affinity estimate (log intensity, higher = more binding, comparable within an allelic series)"
same,binding signal,HOXA2 [5],"9.94 upbm affinity estimate (log intensity, higher = more binding, comparable within an allelic series)"
same,binding signal,HOXA2 [6],"10.3 upbm affinity estimate (log intensity, higher = more binding, comparable within an allelic series)"
same,binding signal,HOXA2 [7],"7.28 upbm affinity estimate (log intensity, higher = more binding, comparable within an allelic series)"
AAATTACC,binding signal,VENTX [1],"11.1 upbm affinity estimate (log intensity, higher = more binding, comparable within an allelic series)"
same,binding signal,VENTX [2],"11.5 upbm affinity estimate (log intensity, higher = more binding, comparable within an allelic series)"
same,binding signal,VENTX [3],"11 upbm affinity estimate (log intensity, higher = more binding, comparable within an allelic series)"
same,binding signal,HOXB6 [8],"9.94 upbm affinity estimate (log intensity, higher = more binding, comparable within an allelic series)"
same,binding signal,HOXB6 [9],"11.6 upbm affinity estimate (log intensity, higher = more binding, comparable within an allelic series)"
CCGGGACC,binding signal,VENTX [1],"8.02 upbm affinity estimate (log intensity, higher = more binding, comparable within an allelic series)"
same,binding signal,VENTX [2],"8.2 upbm affinity estimate (log intensity, higher = more binding, comparable within an allelic series)"
same,binding signal,VENTX [3],"7.98 upbm affinity estimate (log intensity, higher = more binding, comparable within an allelic series)"
same,binding signal,HOXD13 [10],"9.46 upbm affinity estimate (log intensity, higher = more binding, comparable within an allelic series)"
same,binding signal,NKX2-6 [11],"9.14 upbm affinity estimate (log intensity, higher = more binding, comparable within an allelic series)"
same,binding signal,HOXD13 [12],"9.43 upbm affinity estimate (log intensity, higher = more binding, comparable within an allelic series)"
same,binding signal,HOXD13 [13],"9.37 upbm affinity estimate (log intensity, higher = more binding, comparable within an allelic series)"
same,binding signal,NKX2-6 [14],"9.26 upbm affinity estimate (log intensity, higher = more binding, comparable within an allelic series)"
AGTCTGCC,binding signal,VENTX [1],"8.03 upbm affinity estimate (log intensity, higher = more binding, comparable within an allelic series)"
same,binding signal,VENTX [2],"8.12 upbm affinity estimate (log intensity, higher = more binding, comparable within an allelic series)"
same,binding signal,VENTX [3],"8.07 upbm affinity estimate (log intensity, higher = more binding, comparable within an allelic series)"
same,binding signal,ALX1 [15],"6.46 upbm affinity estimate (log intensity, higher = more binding, comparable within an allelic series)"
same,binding signal,ALX1 [16],"6.59 upbm affinity estimate (log intensity, higher = more binding, comparable within an allelic series)"
same,binding signal,ALX1 [17],"6.61 upbm affinity estimate (log intensity, higher = more binding, comparable within an allelic series)"
CCACGCGC,binding signal,VENTX [1],"8.13 upbm affinity estimate (log intensity, higher = more binding, comparable within an allelic series)"
same,binding signal,VENTX [2],"8.26 upbm affinity estimate (log intensity, higher = more binding, comparable within an allelic series)"
same,binding signal,VENTX [3],"8.14 upbm affinity estimate (log intensity, higher = more binding, comparable within an allelic series)"
same,binding signal,HOXB6 [8],"9.05 upbm affinity estimate (log intensity, higher = more binding, comparable within an allelic series)"
same,binding signal,HOXB6 [9],"8.96 upbm affinity estimate (log intensity, higher = more binding, comparable within an allelic series)"
CGAGCCGC,binding signal,VENTX [1],"8.16 upbm affinity estimate (log intensity, higher = more binding, comparable within an allelic series)"
same,binding signal,VENTX [2],"8.17 upbm affinity estimate (log intensity, higher = more binding, comparable within an allelic series)"
same,binding signal,VENTX [3],"8.15 upbm affinity estimate (log intensity, higher = more binding, comparable within an allelic series)"
same,binding signal,ALX3 [18],"7.74 upbm affinity estimate (log intensity, higher = more binding, comparable within an allelic series)"
same,binding signal,NKX2-6 [11],"9.49 upbm affinity estimate (log intensity, higher = more binding, comparable within an allelic series)"
same,binding signal,ALX3 [19],"7.82 upbm affinity estimate (log intensity, higher = more binding, comparable within an allelic series)"
same,binding signal,ALX3 [20],"7.81 upbm affinity estimate (log intensity, higher = more binding, comparable within an allelic series)"
same,binding signal,NKX2-6 [14],"9.16 upbm affinity estimate (log intensity, higher = more binding, comparable within an allelic series)"
same,binding signal,ALX3 [21],"7.75 upbm affinity estimate (log intensity, higher = more binding, comparable within an allelic series)"
same,binding signal,ALX3 [22],"7.79 upbm affinity estimate (log intensity, higher = more binding, comparable within an allelic series)"
ACATATTA,binding signal,VENTX [1],"10.6 upbm affinity estimate (log intensity, higher = more binding, comparable within an allelic series)"
same,binding signal,VENTX [2],"11.3 upbm affinity estimate (log intensity, higher = more binding, comparable within an allelic series)"
same,binding signal,VENTX [3],"10.4 upbm affinity estimate (log intensity, higher = more binding, comparable within an allelic series)"
same,binding signal,ALX3 [18],"8.55 upbm affinity estimate (log intensity, higher = more binding, comparable within an allelic series)"
same,binding signal,PAX4 [23],"10.8 upbm affinity estimate (log intensity, higher = more binding, comparable within an allelic series)"
same,binding signal,PAX4 [24],"11 upbm affinity estimate (log intensity, higher = more binding, comparable within an allelic series)"
CTCCGTCC,binding signal,VENTX [1],"8.11 upbm affinity estimate (log intensity, higher = more binding, comparable within an allelic series)"
same,binding signal,VENTX [2],"8.05 upbm affinity estimate (log intensity, higher = more binding, comparable within an allelic series)"
same,binding signal,VENTX [3],"8.03 upbm affinity estimate (log intensity, higher = more binding, comparable within an allelic series)"
same,binding signal,ALX1 [15],"6.35 upbm affinity estimate (log intensity, higher = more binding, comparable within an allelic series)"
same,binding signal,ALX1 [16],"6.21 upbm affinity estimate (log intensity, higher = more binding, comparable within an allelic series)"
same,binding signal,PROP1 [25],"6.5 upbm affinity estimate (log intensity, higher = more binding, comparable within an allelic series)"
same,binding signal,PROP1 [26],"6.55 upbm affinity estimate (log intensity, higher = more binding, comparable within an allelic series)"
same,binding signal,PROP1 [27],"6.51 upbm affinity estimate (log intensity, higher = more binding, comparable within an allelic series)"
same,binding signal,ALX1 [17],"6.3 upbm affinity estimate (log intensity, higher = more binding, comparable within an allelic series)"
